Screen size: about 2,300 compounds; about 790 (34%) were called active. The rule behind the calls is not given here. The list shows a part of the results. Entries with a potency or affinity are not part of this list.
Experiment: THP-1 cell cytotoxicity, dose response, cytotoxicity control for non-replicating M. tuberculosis project (AID 489025)
Details: THP-1 cell viability; series mostly up to 40 µM
In the case of `COCCNC(=O)c1cc2cc(Cl)cc(Cl)c2oc1=O`, the outcome is reported as “inactive”. In the case of `COC(=O)c1cc2c(ccc3ccccc32)oc1=O`, the outcome is reported as “inactive”. For `C=CCOc1ccc(CNCCO)cc1OCC`, the outcome was “inactive”. For `O=S(=O)(c1ccc(Cl)c2ccccc12)N1CCCC1`, the outcome was “inactive”. With `CN(C(=O)COC(=O)c1ccc([N+](=O)[O-])cc1Cl)C1CCCCC1` the outcome was “inactive”. With `N#Cc1cc(N)ccc1-n1cccc1` the outcome was “inactive”. For `Cc1cc(C(=O)N/N=C/c2ccc(OC(=O)c3ccccc3Br)cc2)n[nH]1`, the outcome was “inactive”. In the case of `Cc1cc2ccccc2n1CCNC(=O)C(C)(C)C`, the outcome is reported as “inactive”. In the case of `CC(C)OC(=O)C(C)Oc1ccc(C(=O)NCCc2ccccc2)cc1` (configuration not stated), the outcome is reported as “inactive”. For `CC1CCN(C(=O)COC(=O)c2cc3ccccc3cc2O)CC1`, the outcome was “inactive”. For `O=C(CC1CCCCC1)NCc1ccccc1`, the outcome was “inactive”. With `CCNC(=O)COC(=O)c1ccc(-c2nc3ccccc3s2)s1` the outcome was “inactive”. With `CCSc1ncc(/C=N/Nc2ccc(Cl)cc2)n1C` the outcome was “inactive”. In the case of `Cc1ccc(NC(=O)COC(=O)C2=COCCO2)c([N+](=O)[O-])c1`, the outcome is reported as “inactive”. For `Cc1c(NC(=O)c2coc(=O)c(Br)c2)c(=O)n(-c2ccccc2)n1C`, the outcome was “inactive”. For `CCOC(=O)C(=O)NC12CC3CC(CC(C3)C1)C2`, the outcome was “inactive”. In the case of `O=C(COC(=O)c1ccc(Br)o1)Nc1ncc([N+](=O)[O-])s1`, the outcome is reported as “inactive”. With `O=C(CCS(=O)(=O)Cc1ccccc1)Nc1ncc([N+](=O)[O-])s1` the outcome was “inactive”. With `O=C(NCCC1CCCC1)c1cccs1` the outcome was “inactive”. With `C/C(=N\NC(=O)c1cccs1)c1ccc2c(c1)OCO2` the outcome was “inactive”. With `CCC(=O)c1ccc(OCC(=O)OCC(=O)N2CCc3ccccc3C2)cc1` the outcome was “inactive”. In the case of `O=C(OCC(=O)N1CCc2ccccc21)c1ccc([N+](=O)[O-])cc1`, the outcome is reported as “inactive”. In the case of `COC(=O)COc1ccc2cc(-c3ccc(OC)cc3)c(=O)oc2c1`, the outcome is reported as “inactive”. In the case of `Cc1ccc(CCC(=O)Nc2ccc(C)c(C)c2)o1`, the outcome is reported as “inactive”. With `Cc1cccc(NCCC(=O)c2ccc([N+](=O)[O-])cc2)c1C` the outcome was “inactive”. For `O=C(NCc1ccc(Cl)cc1)c1n[nH]c([N+](=O)[O-])c1Cl`, the outcome was “inactive”. For `O=C(Nc1ccc([N+](=O)[O-])cc1)c1ccc(Cn2cc([N+](=O)[O-])cn2)cc1`, the outcome was “inactive”. With `Cc1cccc(NC(=O)c2n[nH]c([N+](=O)[O-])c2Br)c1C` the outcome was “inactive”. For `O=C(NCc1ccc(F)cc1)c1ccc(Br)o1`, the outcome was “inactive”. In the case of `COc1ccc(NC(=O)c2ccc(-c3ccc([N+](=O)[O-])cc3)o2)cc1OC`, the outcome is reported as “inactive”. For `CCC1CCc2sc(C(=O)NCC3CCCO3)cc2C1` (configuration not stated), the outcome was “inactive”. With `CN1CCN(c2c(F)cc3c(=O)c(C(=O)O)cn4c3c2SCC4)CC1` the outcome was “inactive”. For `Cc1cc(C=C2C(=O)N(C)C(=S)N(C)C2=O)c(C)n1-c1cccnc1`, the outcome was “inactive”. With `Cc1cccc(NC(=O)COC(=O)CCc2c[nH]c3ccccc23)c1C` the outcome was “inactive”. With `CC(=O)c1ccc(-c2nnc(CCC(=O)N(C)Cc3cccc4cnccc34)o2)s1` the outcome was “inactive”. For `CN1C(=O)CC(Sc2ccccc2C(=O)O)C1=O` (configuration not stated), the outcome was “inactive”. For `O=C(COC(=O)c1ccc(Cl)s1)c1ccc[nH]1`, the outcome was “inactive”. With `COC(=O)[C@H](CC(C)C)NC(=O)NCCC1=CCCCC1` the outcome was “inactive”. In the case of `COc1ccccc1CCNC(=O)c1ccc(C)o1`, the outcome is reported as “inactive”. With `CC12CN3CC(C)(CN(C1)C3c1ccc([N+](=O)[O-])o1)C2` (configuration not stated) the outcome was “inactive”. With `CCn1nnc(NC(=O)COc2ccc(C3CCCCC3)cc2)n1` the outcome was “inactive”. In the case of `COc1ccccc1NC(=O)C(=O)/C=C(\O)c1ccccc1`, the outcome is reported as “inactive”. For `CCn1nnc(NC(=O)c2ccc(-c3ccc(Cl)cc3)o2)n1`, the outcome was “inactive”. In the case of `CC1CC(C)CN(C(=O)COC(=O)c2ccc([N+](=O)[O-])o2)C1` (configuration not stated), the outcome is reported as “inactive”. In the case of `COc1ccc(OCCCC(=O)Nc2ccc(N3CCOCC3)cc2)cc1`, the outcome is reported as “inactive”. For `CCOC(=O)CCNC(=O)c1ccc2nc(C3CCCCC3)oc2c1`, the outcome was “inactive”. For `Cc1[nH][nH]c(=O)c1C(c1ccc(-c2ccc(F)cc2)o1)c1c(C)[nH][nH]c1=O`, the outcome was “inactive”. For `CC(C)(C)OC(=O)NCCC(=O)Oc1ccc2ccc(=O)oc2c1`, the outcome was “inactive”. With `Cc1noc(C)c1COc1ccc(C(=O)Nc2ccccn2)cc1` the outcome was “inactive”. In the case of `COCCn1c(C)cc(C(=O)COC(=O)c2ccc([N+](=O)[O-])o2)c1C`, the outcome is reported as “inactive”. With `Cc1ccc(C)c(-c2nnc(NC(=O)COc3ccccc3)o2)c1` the outcome was “inactive”. In the case of `Cc1ccc(C)c(-c2nnc(NC(=O)C3=COCCO3)o2)c1`, the outcome is reported as “inactive”. For `Cc1cc(C)c(C(=O)COC(=O)c2ccc([N+](=O)[O-])o2)cc1C`, the outcome was “inactive”. With `O=C(Nc1ccccc1F)c1ccc(CSc2ccccc2)o1` the outcome was “inactive”. For `O=C1NN(c2ccccc2)C(=O)/C1=C/c1ccc(Sc2ccc(Cl)cc2)o1`, the outcome was “inactive”. With `COc1ccc(-c2nnn(Cc3ccccc3)n2)cc1` the outcome was “inactive”. For `NC(=O)c1cccnc1Nc1cccc(F)c1`, the outcome was “inactive”. For `COCCCC1CCN(Cc2nc(-c3ccccc3)no2)CC1`, the outcome was “inactive”. With `CCCCNC(=O)COC(=O)c1cc(Br)ccc1Cl` the outcome was “inactive”. With `CC1COC(=O)C(NNc2ccc(Cl)c(Cl)c2)=N1` (configuration not stated) the outcome was “inactive”. With `S=c1c2c(nc3nc[nH]n13)CCC2` the outcome was “inactive”. In the case of `O=C(Cc1ccc(Cl)cc1)OCC(=O)c1ccc[nH]1`, the outcome is reported as “inactive”. For `Cc1cccc(OC(=O)c2sc3ncn(C)c(=O)c3c2C)c1`, the outcome was “inactive”. For `Cc1ccccc1NC(=O)c1nc[nH]c1C(=O)NCc1ccccc1`, the outcome was “inactive”. In the case of `O=C(c1ccc([N+](=O)[O-])o1)N1CCN(Cc2ccccc2)CC1`, the outcome is reported as “inactive”. With `O=[N+]([O-])c1ccc(CN2CCN(c3ccc(Cl)cc3)CC2)o1` the outcome was “inactive”. For `Cc1cccc(CC(=O)NCC2CCCCC2)c1`, the outcome was “inactive”. With `COc1ccc2c(c1)C(=C(C#N)C#N)C(=O)N2CCc1ccccc1` the outcome was “inactive”. With `CSc1nc2ccc(NC(=O)C3CC(=O)N(Cc4ccccc4)C3)cc2s1` (configuration not stated) the outcome was “inactive”. With `O=C(CCC1CCCCC1)NCc1cccs1` the outcome was “inactive”. With `CCc1ccc(OCC(=O)c2c(O)c3ccccc3oc2=O)cc1` the outcome was “inactive”. For `CCCn1nnc(NC(=O)COc2ccc(CC)cc2)n1`, the outcome was “inactive”. With `COc1cc(/C=N/Nc2ccc(Cl)c(C(=O)O)c2)ccc1OC(=O)c1cccs1` the outcome was “inactive”. With `COc1ccc(-c2nc(C=O)cs2)cc1` the outcome was “inactive”. For `Cc1cc(Br)ccc1OCCCCN1CCC(C)CC1`, the outcome was “inactive”. For `CCOC(=O)COc1cc([N+](=O)[O-])cc2cccnc12`, the outcome was “inactive”. With `CCOC(=O)COc1ccc2c3c(c(=O)oc2c1C)CCC3` the outcome was “inactive”.

From PubChem BioAssay AID489025 (Southern Research Specialized Biocontainment Screening …, 2010)
